Screening results as filed in PubChem.
An excerpt weighted towards active compounds, which were near 1.1% of everything screened.
Anesthetic bind = qHTS Assay for Identification of Novel General Anesthetics; apoferritin/1-aminoanthracene competitive binding, fluorescence; Potency, µM (top dose mostly 77.5 µM), for inactives: at the highest dose activity change, negative = displacement, usual class: inhibitors; 350,000 compounds, 0.074% hits; note: potency is the fitted concentration of half-maximal effect; % is set by controls: 0 for no effect and ±100 for the full control effect; nearly all actives have a fitted effect of over 20% in size
Target sequence (P02791 2-175 limits assumed): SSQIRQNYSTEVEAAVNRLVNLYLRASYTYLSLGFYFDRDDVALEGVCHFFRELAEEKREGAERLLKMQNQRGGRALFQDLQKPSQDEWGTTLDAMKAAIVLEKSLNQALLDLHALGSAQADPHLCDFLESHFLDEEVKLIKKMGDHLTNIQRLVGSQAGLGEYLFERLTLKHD
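Read-out: endpoint 1-AMA fluorescence, excitation 380 nm and emission 535 nm, after compounds sit 10 min at room temperature with 10 uM horse-spleen apoferritin in 50% saturated 1-AMA/PBS. Values come from four-parameter Hill fits.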
BRCA1 expr act = qHTS Assay to Identify Small Molecule Activators of BRCA1 Expression | MCF7-BRCA1-FFLuc reporter, luminescence, 48 h; response scale: scaled: vehicle 0%, 10 µM genistein 100% | Potency, µM (doses to about 46.1 µM), inactives show top-dose activation, most hits filed as activators | 380,000 compounds, 1.1% hits; note: potency is the fitted concentration of half-maximal effect; nearly all actives have a fitted effect of over 80% in size
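Using MCF7 cells harboring a BRCA1 firefly luciferase reporter, plated 2 h before compound pinning, the screen measured luminescence after 48 h incubation. Responses were normalized to DMSO and 10 microM genistein, then fitted for concentration-effect.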
p53 reactivation = qHTS assay for re-activators of p53 using a Luc reporter; H1299 p53-A138V BP100-luciferase reporter, luminescence, 24 h; 320,000 compounds, 0.063% hits; Potency, µM (top dose mostly 92.2 µM), inactives show at the highest dose activity change, positive = activation, most hits filed as activators; AID 504706, 2011; note: potency is the fitted concentration of half-maximal effect; % of control where 0% means no effect; nearly all actives have a fitted effect of over 45% in size
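p53-null H1299 cells stably carrying temperature-sensitive p53-A138V and a BP100-luciferase reporter were pinned with compounds (4-point, 1:5 series) and held 24 hrs at 37 deg C. Luminescence was read 10 min after detection reagent.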
miR-21 reporter = qHTS Assay for Modulators of miRNAs and/orActivators of miR-21; HeLa miR-21 FLuc reporter, luciferase, 48 h; Potency, µM (series often up to 38.3 µM), for inactives: at the highest dose activity change, positive = activation, actives largely listed as activators; 340,000 tested, under 10 active;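 note: % of control where 0% means no effect; miR-21 action dims this reporter so a rising signal means less miR-21 action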
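HeLa miR-21-FLuc reporter line, endogenous miR-21; 2000 cells/well in DMEM/10% FBS; compound titration up to ~40uM final, 48 h, 37 degree Celsius; luciferase detection reagent, 15 min lysis, CCD luminescence.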
Active calls of the source: *; ? = inconclusive; / = no result shown. Calls come from the whole dose curve; as a rule, active = well fitted curve in the direction sought with a large enough effect; inconclusive = small, poorly fitted or top-dose-only effect, or another doubt; inactive = no such curve, though single readings can be large; an effect the other way counts as inactive or inconclusive.

SMILES	Anesthetic bind	BRCA1 expr act	p53 reactivation	miR-21 reporter
COc1ccc([C@H]2CC(=O)C=C(c3cccc(Cl)c3)C2)cc1	/	11.2%	-2.0%	/
O=C(c1ccc(CSc2ccc(Cl)cc2)cc1)N1CCOCC1	?	62.6%	-3.4%	-15.1%
CCOC(=O)c1ccc(-c2nnc(-c3ccc(Cl)cc3Cl)o2)cc1	2.7%	0.891µM*	/	-13.2%
CCNC(=S)N/N=C(\C)c1ccc(N2CCOCC2)cc1	3.9%	9.9%	-1.3%	-5.5%
CCOC(=O)c1sc(N(Cc2ccccc2)C(=O)CSc2nnc(C3CC3)n2N)nc1C	?	8.91µM*	12.5%	-38.2%
CC(C)c1nnc(NC(=O)COc2ccc3c(c2)OCO3)s1	0.5%	11.2µM*	?	-16.0%
CCCC(=O)Nc1nnc(/C=C/c2ccc(OC)cc2)s1	53.8%	5.62µM*	3.6%	-22.7%
CC(=O)c1ccc(N2CCN(C(=O)c3cc(S(=O)(=O)N4CCOCC4)ccc3C)CC2)cc1	/	-21.6%	-1.7%	/
CC1CCN(C(=O)CN2CCSc3ccccc32)CC1	-1.9%	/	/	-6.3%
O=C(NCC1CC1)c1ccc2c3n(nc2c1)-c1ccc(Cl)cc1CO3	/	2.51µM*	/	/
N/C(=N\OC(=O)c1ccc2c(c1)OCO2)c1ccncc1	-1.4%	4.47µM*	14.1%	-50.1%
O=C(NCCCc1ccccc1)c1cnc2n(c1=O)CCS2	6.9%	6.31µM*	?	-51.0%
O=C(c1ccc(Cl)cc1Cl)c1ncc(C(F)(F)F)cc1Cl	?	1.6%	-7.6%	-2.6%
CCN1CCN(c2ccc(NC(=O)c3ccccc3F)cc2Cl)CC1	-14.5%	7.08µM*	17.9%	-61.7%
O=Nc1c(-c2cccc([N+](=O)[O-])c2)nc2ncccn12	7.1%	/	-12.8%	-12.9%
O=C(NCCO)c1ccc2c3n(nc2c1)-c1ccc(Cl)cc1CO3	8.2%	3.16µM*	17.0%	-72.4%
CC(=O)NS(=O)(=O)c1cccnc1Nc1ccc(Cl)c(Cl)c1	-14.7%	14.3%	6.3%	-6.0%
O=C1CC(c2ccc3c(c2)OCCO3)Oc2ccc([N+](=O)[O-])cc21 (stereo unspecified)	-9.8%	2.6%	35.7%	-64.7%
CC(C)Cc1ccc(/C=C/C(=O)NC2CC2)cc1	-0.8%	5.62µM*	?	-52.0%
O=C(/C=C/c1cccs1)NCc1ccc2c(c1)OCO2	-10.8%	66.8%	3.6%	-30.2%
Cc1cc(O)c(-c2cc(C(=O)Nc3cccnc3)[nH]n2)cc1C	1.6%	5.62µM*	9.1%	-78.3%
NS(=O)(=O)c1cccnc1Nc1ccc(Cl)c(Cl)c1	8.91µM*	-13.9%	0.4%	-15.3%
CCCCn1c(N)c(N(CCOC)C(=O)c2cc(-c3ccc(OC)cc3)nc3ccccc23)c(=O)[nH]c1=O	/	-22.2%	0.1%	/
N#Cc1c(Cl)cccc1N1CCSCC1	/	19.4%	/	/
O=C(NC(=O)c1ccc(F)cc1F)Nc1ccc(Cl)cc1	-9.3%	2.82µM*	5.4%	-36.3%
SMILES	Anesthetic bind	BRCA1 expr act	p53 reactivation	miR-21 reporter
COc1cccc(C2=N/C(=C\N(C)C)C(=O)O2)c1	-10.1%	11.2µM*	7.6%	-34.6%
CCOc1ccc(C(=O)Nc2ccc(Cl)cn2)cc1Cl	-10.4%	6.31µM*	7.4%	-35.4%
Cc1cc(N2CCCCC2)nc(SCC(=O)c2ccccc2)n1	?	10µM*	?	-47.0%
O=S(=O)(Nc1nc2ccccc2nc1N1CCc2ccccc2C1)c1ccc(Br)cc1	69.6%	-64.8%	?	-12.8%
O=C(NCCc1c[nH]c2ccccc12)c1ccc(Cl)cc1	-13.3%	3.55µM*	-18.0%	-72.9%
Cc1cc(C)n(CC(C)NC(=O)c2cc(COc3ccc(F)c(F)c3)on2)n1 (stereo unspecified)	-23.4%	92.0%	/	-25.8%
Cc1ccc(NC(=O)C2CCN(S(=O)(=O)c3ccc4[nH]c5c(c4c3)CCCCC5)CC2)cc1	-8.4%	/	/	15.0%
Cc1ccc2nc(CSc3nnc(NC(=O)COc4ccccc4)s3)cc(=O)n2c1	-6.9%	/	/	-2.2%
N#Cc1nc(-c2ccc(OCc3ccccc3Cl)cc2)oc1N1CCCCCC1	/	5.3%	/	/
Cc1ccc(C)c(N2CCN(CCCNC(=O)Cn3c(-c4cccs4)cc4ccccc43)CC2)c1	-18.6%	/	/	25.7%
O=C(c1ccc2c3n(nc2c1)-c1ccc(Cl)cc1CO3)N1CCCCC1	-15.8%	?	?	-59.6%
O=C(CSc1nc(N2CCCCC2)nc(N2CCCCC2)n1)c1ccccc1	-10.0%	-35.0%	-4.2%	-1.4%
CCCCc1nc2cc(C(=O)N3CCNC(=O)C3)ccc2o1	-6.5%	1.4%	16.5%	-6.4%
CN1CCN(C(=O)c2ccc(COc3ccc(C(C)(C)C)cc3)o2)CC1	?	3.55µM*	10.6%	-15.2%
CCN1CCN(C2=C(Cl)C(=O)N(Cc3ccccc3)C2=O)CC1	3.6%	-11.4%	19.9%	-1.5%
COc1ccc(C(=O)c2c[nH]c3ccccc23)cc1	-10.4%	3.55µM*	/	-38.2%
CC(=O)Nc1ccc(NC(=O)C(C)Sc2nnc(C3CC3)n2-c2ccccc2)cc1 (stereo unspecified)	/	17.1%	15.1%	/
Cn1c(-c2ccc(CN3CCCCC3)o2)nc2ccccc21	-10.4%	3.16µM*	11.4%	-28.0%
COc1ccc(CSc2nnc(C)s2)cc1F	-13.9%	4.47µM*	?	-57.1%
O=C(NCc1ccccc1)c1cnc2n(c1=O)CCS2	-9.7%	37.0%	-5.1%	-2.2%
COCCN1CCN(C(=O)c2ccc3oc(CCCc4ccccc4)nc3c2)CC1	-12.9%	12.6µM*	-3.2%	-43.8%
COc1cccc(CN2CC(C(=O)NCCN3CCOCC3)CCC2=O)c1 (stereo unspecified)	-7.3%	-10.2%	2.3%	-1.0%
C/C(=N\NC(=O)c1ccccc1)c1ccc(N2CCCCC2)cc1	-6.1%	11.2µM*	29.8%	-79.7%
C=C(C)C(=O)OC1(C(F)(F)F)Oc2cc(C)ccc2NC1=O (stereo unspecified)	17.8µM*	-57.7%	-64.7%	?
O=C(NCCc1ccc(OC(F)F)cc1)C1CC(=O)N(c2ccc3c(c2)OCCO3)C1 (stereo unspecified)	/	4.5%	8.3%	/
SMILES	Anesthetic bind	BRCA1 expr act	p53 reactivation	miR-21 reporter
COc1cccc(-n2c(CCn3nc(C)c([N+](=O)[O-])c3C)n[nH]c2=S)c1	-11.4%	1.2%	-1.8%	-5.7%
CN1CCN(C2=C(Cl)C(=O)N(Cc3ccccc3)C2=O)CC1	-12.7%	9.7%	20µM*	7.0%
Cc1cccc(NC(=O)c2cccnc2)c1C	-2.8%	10.4%	/	-2.7%
COc1ccc(C(=O)O/N=C(\N)c2ccc(Cl)cc2)cc1	-4.7%	2.51µM*	?	-42.3%
CCCN1CNc2c(c(=O)[nH]c(=S)n2CCC(C)(C)C)C1	/	0.0%	/	/
Cc1cc(O)ccc1Nc1cc(-c2cccc(N(C)C)c2)ncn1	/	5.62µM*	/	/
CCOc1ccc(NC(=O)c2nccnc2CO)cc1	-11.8%	5.62µM*	?	-38.4%
C/C(=N\NC(=O)c1ccccc1)c1ccccc1F	-6.7%	?	-5.4%	-59.7%
